For part of these data: Potency and affinity values are given separately. Activity calls are given as the source filed them. Unless noted, no rule for the calls is given here.
Assays:
[1] = antimalarial activity against Dd2 strain (AID 2302;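 active = growth inhibition above 50% at the single 2 µM test dose, taken to imply half-maximal potency below 2 µM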;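 also: 0% = DMSO untreated growth and 100% = chloroquine plus artemisinin killed control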); conditions: P. falciparum Dd2 in RBCs, LDH growth readout, 72 h; at 2 µM; active compounds read high
[2] = human hepatoma cell viability loss – ATP luminescence, cytotoxicity control for P. falciparum antimalarial project, primary screen (AID 2303;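 active = inhibition above 50%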;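 also: 0% = DMSO wells and 100% = digitonin-killed cells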); conditions: HepG2 viability, 24-48 h, at 10 µM, active compounds read high
[3] = molecular target: L-lactate dehydrogenase (Plasmodium falciparum (isolate CDC / Honduras)) (UniProt Q27743); experiment: PfLDH activity inhibition – cell lysate, 3D7 strain, counter-screen for P. falciparum growth inhibition project (AID 2304);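 also: 0% = vehicle and 100% = reference inhibitor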; conditions: P. falciparum 3D7 crude extract, LDH APAD/NBT absorbance; at 2 µM; active compounds read high
[4] = inhibition of 3D7 malaria parasite growth – strain 3D7 (AID 2306);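 also: 0% = DMSO wells and 100% = chloroquine plus artemisinin control wells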; conditions: P. falciparum 3D7 erythrocytic growth, LDH absorbance, 72 h; at 2 µM; active compounds read high
[5] = molecular target: Calcium-dependent protein kinase 1 (Plasmodium falciparum (isolate 3D7)) (UniProt P62344); experiment: PfCDPK1 kinase inhibitors, biochemical, TCAMS library (AID 1159585; cut-off not given, nearly all actives have IC50 up to about 0.98 µM;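 also: inhibitors leave more ATP so luminescence rises with inhibition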); conditions: recombinant PfCDPK1, Kinase-Glo ATP depletion luminescence
[6] = molecular target: Plasmodium falciparum protein kinase 6 (PK6, PF3D7_1337100) (UniProt Q8IDW1); experiment: PfPK6 kinase inhibitors, biochemical, TCAMS library (AID 1159586); conditions: recombinant PfPK6, Kinase-Glo ATP depletion luminescence
[7] = molecular target: Protein kinase 7 (PK7), Plasmodium falciparum 3D7 (PF3D7_0213400) (UniProt Q7YTF7); experiment: inhibition of Plasmodium PK7 catalytic activity – biochemical, TCAMS antimalarial set, Kinase-Glo luminescence (AID 1159587); conditions: recombinant PfPK7, Kinase-Glo ATP depletion luminescence
[8] = molecular target: Calcium-dependent protein kinase 4 (Plasmodium falciparum (isolate 3D7)) (UniProt Q8IBS5); experiment: PfCDPK4 kinase inhibitors, biochemical, TCAMS library (AID 1159588; cut-off not given, nearly all actives have IC50 up to about 0.91 µM); conditions: recombinant PfCDPK4, Kinase-Glo ATP depletion luminescence
Chain of Calcium-dependent protein kinase 4 (Plasmodium falciparum (isolate 3D7)) (Q8IBS5 whole entry, looked up): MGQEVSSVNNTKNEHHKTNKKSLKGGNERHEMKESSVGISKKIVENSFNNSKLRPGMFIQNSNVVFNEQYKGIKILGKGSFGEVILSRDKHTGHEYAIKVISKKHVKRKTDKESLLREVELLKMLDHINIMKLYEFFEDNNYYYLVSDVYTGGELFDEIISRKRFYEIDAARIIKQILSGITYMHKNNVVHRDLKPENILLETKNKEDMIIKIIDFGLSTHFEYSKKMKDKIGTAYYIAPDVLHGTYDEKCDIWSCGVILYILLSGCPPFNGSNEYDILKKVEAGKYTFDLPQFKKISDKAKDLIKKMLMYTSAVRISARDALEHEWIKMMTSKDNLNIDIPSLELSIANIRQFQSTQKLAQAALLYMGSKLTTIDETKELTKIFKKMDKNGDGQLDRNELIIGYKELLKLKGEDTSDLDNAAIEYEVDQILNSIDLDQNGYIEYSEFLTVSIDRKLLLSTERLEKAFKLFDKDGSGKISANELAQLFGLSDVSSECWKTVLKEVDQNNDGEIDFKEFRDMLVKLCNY

Chain of Protein kinase 7 (PK7), Plasmodium falciparum 3D7 (PF3D7_0213400) (Q7YTF7 1-343): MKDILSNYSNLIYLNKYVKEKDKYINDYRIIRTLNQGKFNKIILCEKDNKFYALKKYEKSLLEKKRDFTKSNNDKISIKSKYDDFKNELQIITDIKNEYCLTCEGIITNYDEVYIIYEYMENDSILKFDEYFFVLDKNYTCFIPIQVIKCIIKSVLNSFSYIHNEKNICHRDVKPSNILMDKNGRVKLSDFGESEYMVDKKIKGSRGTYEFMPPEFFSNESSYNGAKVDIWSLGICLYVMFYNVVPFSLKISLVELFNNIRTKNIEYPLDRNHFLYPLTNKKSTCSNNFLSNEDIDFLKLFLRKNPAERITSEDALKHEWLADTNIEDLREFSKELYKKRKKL
Chain of L-lactate dehydrogenase (Plasmodium falciparum (isolate CDC / Honduras)) (Q27743 whole entry, looked up): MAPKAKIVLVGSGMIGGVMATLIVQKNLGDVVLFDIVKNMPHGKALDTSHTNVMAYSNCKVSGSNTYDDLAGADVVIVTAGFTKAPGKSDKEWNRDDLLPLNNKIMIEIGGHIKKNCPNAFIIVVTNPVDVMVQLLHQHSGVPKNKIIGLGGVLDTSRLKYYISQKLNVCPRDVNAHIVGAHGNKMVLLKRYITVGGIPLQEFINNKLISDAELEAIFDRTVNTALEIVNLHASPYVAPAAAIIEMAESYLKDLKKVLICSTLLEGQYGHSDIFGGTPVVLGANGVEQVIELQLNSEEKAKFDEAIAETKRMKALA
Chain of Plasmodium falciparum protein kinase 6 (PK6, PF3D7_1337100) (Q8IDW1 1-305): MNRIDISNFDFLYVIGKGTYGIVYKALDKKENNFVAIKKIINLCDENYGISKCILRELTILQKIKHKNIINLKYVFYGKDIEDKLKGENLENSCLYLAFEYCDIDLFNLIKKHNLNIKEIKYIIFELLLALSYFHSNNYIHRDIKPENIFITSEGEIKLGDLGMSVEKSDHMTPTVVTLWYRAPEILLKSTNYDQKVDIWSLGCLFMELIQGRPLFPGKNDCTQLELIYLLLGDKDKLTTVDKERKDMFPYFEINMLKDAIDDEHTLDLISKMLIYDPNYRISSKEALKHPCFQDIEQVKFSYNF
Chain of Calcium-dependent protein kinase 1 (Plasmodium falciparum (isolate 3D7)) (P62344 whole entry, looked up): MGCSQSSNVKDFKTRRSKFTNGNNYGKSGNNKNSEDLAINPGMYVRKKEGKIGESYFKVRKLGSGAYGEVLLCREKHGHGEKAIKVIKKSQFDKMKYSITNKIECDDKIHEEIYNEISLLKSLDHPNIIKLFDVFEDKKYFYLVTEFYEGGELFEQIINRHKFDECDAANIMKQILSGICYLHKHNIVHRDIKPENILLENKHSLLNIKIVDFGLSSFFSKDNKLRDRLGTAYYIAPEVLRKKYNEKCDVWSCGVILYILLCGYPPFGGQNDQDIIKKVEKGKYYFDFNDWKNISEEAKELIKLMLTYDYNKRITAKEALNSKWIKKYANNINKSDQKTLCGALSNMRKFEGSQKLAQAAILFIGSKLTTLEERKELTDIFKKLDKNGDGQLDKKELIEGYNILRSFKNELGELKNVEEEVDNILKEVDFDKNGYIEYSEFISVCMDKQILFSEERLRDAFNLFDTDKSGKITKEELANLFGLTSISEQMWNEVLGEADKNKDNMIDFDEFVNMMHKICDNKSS

Cc1ccc(C)c(CN2CCC(CNC(=O)c3cc4ccc5cccnc5c4[nH]3)CC2)c1
inactive: growth inhibition [1] 10% | inhibition [2] 25% | inhibition [3] -3% | outcome [5] | outcome [6] | outcome [7] | outcome [8]
active: growth inhibition [4] 95%

Cc1cccc2[nH]c(-c3ccc(-c4cccc(CNCc5cnn(-c6ccccc6)n5)c4)s3)nc12
inactive: inhibition [2] 40% | inhibition [3] -1% | outcome [5] | outcome [6] | outcome [7] | outcome [8]
active: growth inhibition [1] 58% | growth inhibition [4] 98%

CCN(CC)CCN1C(=O)c2oc3ccc(Cl)cc3c(=O)c2C1c1ccc(SC)cc1 (centres undefined)
inactive: growth inhibition [1] 6% | inhibition [2] -5% | inhibition [3] -6% | outcome [5] | outcome [6] | outcome [7] | outcome [8]
active: growth inhibition [4] 98%

Source: PubChem BioAssay
